CHT inh – inhibits the human high affinity choline transporter; Q9GZV3; CHT-expressing cells, membrane potential dye, choline response; stronger effect = lower value; B-score at 10 µM; actives 0.86% (n = 310,000); AID 488975;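 active = B-score over 3 SD under the library average, and starting fluorescence ratio not unusually high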;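 note: choline stimulus applied at its EC90 after an EC20 pre-addition; B-score computed on integrated fluorescence ratio after choline addition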
HDAC3 inh – human HDAC3 inhibition | inhibition, % at 8.3 µM | actives 0.15% (n = 320,000) | O15379 | recombinant HDAC3, fluorogenic peptide/trypsin coupled, fluorescence; in the data active = inhibition above about 26%, passing the limit was not always enough
TMEM16A inh – blocks the mouse calcium-activated chloride channel TMEM16A; Q8BHY3; HEK293 TMEM16A/YFP iodide influx fluorescence, ionomycin; normalized B-score (activity score, 25-100; higher = stronger inhibition) at 10 µM; actives 1.2% (n = 310,000);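 active = ratio plate-corrected score three or more library SD toward inhibition, starting fluorescence score within five deviations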;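 note: score derived from kinetic fluorescence span divided by baseline fluorescence per well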
TMEM16A act – activators or potentiators of mouse TMEM16A chloride channel | HEK293 TMEM16A/YFP-H148Q/I152L, iodide quench fluorescence; stronger effect = lower value | B-score at 10 µM | Q8BHY3 | actives 0.3% (n = 340,000) | AID 623877;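 active = fluorescence-ratio B-score plate-corrected deviation score at least 3 library SD below zero, with starting fluorescence score within 5 deviations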;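 note: channel opened by trigger with iodide after compound preincubation; score built on the fluorescence ratio of max minus min over baseline; more negative score means more quench and so TMEM16A activation or potentiation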
CHT allo act – allosteric activators of human choline transporter CHT | CHT-expressing cells, membrane potential dye, choline EC20; stronger effect = higher value; LV-AA mutant CHT in HEK293 cells | AID 488977 | actives 0.49% (n = 310,000) | B-score at 10 µM;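 active = initial fluorescence not abnormally high and integrated response B-score, plate-corrected, over 3 SD above library mean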
PHOSPHO1 inh – blocks human PHOSPHO1 phosphatase activity; Q8TCT1; recombinant PHOSPHO1, absorbance phosphatase assay; inhibition, % at 13.3 µM; actives 1.1% (n = 290,000); in the data active = inhibition above about 60%
Target sequence (Q8TCT1 whole entry, looked up): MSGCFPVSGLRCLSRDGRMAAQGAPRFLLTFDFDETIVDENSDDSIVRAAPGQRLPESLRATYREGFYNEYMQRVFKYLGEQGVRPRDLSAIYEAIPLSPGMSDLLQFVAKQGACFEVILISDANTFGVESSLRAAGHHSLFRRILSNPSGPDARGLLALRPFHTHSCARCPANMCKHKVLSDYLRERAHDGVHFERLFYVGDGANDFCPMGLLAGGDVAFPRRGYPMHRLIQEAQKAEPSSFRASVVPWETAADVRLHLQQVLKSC
TMEM16A reconf – re-confirmation of mouse TMEM16A chloride channel inhibitors. HEK293 TMEM16A/YFP-H148Q, iodide quench fluorescence; ionomycin added to raise cell calcium. actives 39% (n = 2,300). AID 652189. shares compounds with TMEM16A inh. inhibition, % at 10 µM;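 active = mean duplicate percent inhibition, scaled so buffer wells are 0 and the reference blocker 100, over three buffer SD above buffer mean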
TMEM16A Ca cntr – alters calcium mobilization in TMEM16A HEK293 cells, counter-screen; shares compounds with TMEM16A inh; TMEM16A/YFP HEK293, Fluo4 calcium mobilization; calcium response (% of ionomycin), % at 10 µM; actives 2% (n = 2,300); AID 652231;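 active = duplicate-averaged calcium signal over 20% of the ionomycin maximum, relative to buffer baseline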;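 note: each well's signal is peak minus trough fluorescence divided by its pre-addition baseline; 0% = buffer wells and 100% = ionomycin wells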
YFP-HEK293 quench – acts in parental YFP-HEK293 cells lacking TMEM16A, counter-screen; shares compounds with TMEM16A inh; iodide YFP quench, ionomycin; YFP ratio F(max-min)/F0 at 10 µM; 2,300 tested, under 10 active; AID 652233;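 active = yellow fluorescent protein signal ratio exceeding the buffer control mean by over 5 SD of those controls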;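 note: ratio is mean of duplicate wells from kinetic YFP trace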
ClC-1 rat inh – rat ClC-1 inhibition, TMEM16A specificity screen | AID 652236 | ratio percent, % at 10 µM | CHO ClC-1-YFP, iodide influx fluorescence quench; iodide control reads 0, buffer control 100 | shares compounds with TMEM16A inh | 2,300 tested, under 10 active;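 active = duplicate-mean ratio percent above the mean of iodide-only control wells, which defines zero, plus 5 of their SD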;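 note: higher percent means stronger block of ClC-1 iodide influx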
Numbers without * were called inactive; i = inactive; ? = inconclusive; / = not tested or not shown. The list is not random: actives were taken first. Their share in the collection is about 3.2%.

SMILES | CHT inh | HDAC3 inh | TMEM16A inh | TMEM16A act | CHT allo act | PHOSPHO1 inh | TMEM16A reconf | TMEM16A Ca cntr | YFP-HEK293 quench | ClC-1 rat inh
CCc1nnc2sc(-c3ccc(NC(=O)CSc4ccc(Cl)cc4)cc3)nn12 | i | -1 | i | i | i | / | i | i | -1.1 | 0
CCOC(=O)C(CC)(CCC(=O)OC)c1csc(Nc2ccccc2O)n1 (centres undefined) | i | 6 | i | / | i | -5 | / | / | / | /
CCn1cc(C(=O)O)c(=O)c2cc(F)c(N3CCN(C(=S)NC(=O)c4ccc(OC)cc4)CC3)cc21 | i | -3 | i | i | i | -183 | / | / | / | /
CC1Cc2ccccc2N1C(=S)Nc1ccc(S(N)(=O)=O)cc1 (centres undefined) | i | 16 | 100* | i | i | -4 | i | i | -0.86 | -21
CCOC(=O)C1=C(CSc2nc(-c3ccccc3)ccc2C#N)OC(N)=C(C#N)C1c1ccccc1 (centres undefined) | i | 8 | i | i | i | 56 | i | i | -1.3 | 0
O=C(C1CCCCC1)N1CCN(c2ccnc3cc(Cl)ccc23)CC1 | i | -1 | 25* | i | i | 14 | 18%* | i | -1 | -14
O=C(O)c1ccc(N=C2SCC(=O)N2Cc2ccccc2)cc1 | i | 4 | i | i | i | 26 | / | / | / | /
Cc1ccc(NC(=S)NN2CCOCC2)c(C)c1 | i | -3 | i | i | i | 33 | / | / | / | /
Cc1cc(NC(=O)c2ccco2)ccc1NC(=O)Cc1cccs1 | i | 7 | i | i | i | 15 | / | / | / | /
c1ccc(Cn2ccc(-c3cnc(-c4ccccc4)s3)n2)cc1 | i | -93 | 100* | i | i | 2 | 45%* | i | -0.94 | -11
COc1cc(OC)cc(C(=O)Nc2ccc3c(c2)n(C)c(=O)n3C)c1 | i | -2 | i | i | i | / | / | / | / | /
S=c1nc(-c2ccccc2)oc2c1CCCC2 | i | ? | i | i | i | -33 | / | / | / | /
CCOc1cc(C(=S)N2CCOCC2)ccc1OC(=O)c1ccc(C)cc1 | i | -2 | 25* | i | i | -17 | i | i | -0.93 | -10
CCOC(=O)c1sc(N2C(=O)C(O)=C(C(=O)c3ccco3)C2c2cccc(Cl)c2)nc1C (centres undefined) | i | 0 | 25* | i | i | 15 | i | i | -0.73 | -8
CC1CN(C)C(c2ccccc2)C(C)C12NC(=O)NC2=O (centres undefined) | i | -3 | i | i | i | 13 | / | / | / | /
CCC(C(=O)OCC(=O)Nc1ccc(Cl)c(S(=O)(=O)N(C)C)c1)c1ccccc1 (centres undefined) | i | 14 | 25* | i | i | 1 | 20%* | i | -1.2 | -6
CN1C(=O)c2ccccc2NC(=O)[C@]12O[C@@H]2c1cccc(O)c1 | i | -2 | i | i | i | 22 | i | i | -0.55 | -8
CCOCCCNC(=S)N1CCN(c2nc(-c3ccc(F)cc3)cs2)CC1 | i | 12 | 100* | i | i | 8 | 31%* | i | -0.99 | -24
Cc1ccc(NC(=O)c2ccc(S(=O)(=O)NCc3ccco3)cc2)cc1 | i | 0 | i | i | i | 28 | / | / | / | /
COC(=O)c1ccccc1NC(=O)C1CCN(c2ncnc3c2nc2n3CCCCC2)CC1 | i | 1 | 100* | i | i | -84 | i | i | -1.1 | -8
Cc1cccc2sc(NNC(=O)c3ccc(S(=O)(=O)N4CC(C)CC(C)C4)cc3)nc12 (centres undefined) | i | 9 | 25* | i | i | -18 | 26%* | i | -0.97 | -9
CCCCN(Cc1cc2cc(OC)ccc2[nH]c1=O)S(=O)(=O)c1ccc(C)cc1 | i | 1 | 25* | i | i | 49 | 29%* | i | -0.64 | -18
CCCN(CCC)CCNC(=O)c1cc2c(-c3ccc(Cl)cc3)nn(C)c2s1 | i | -64 | i | i | i | 14 | / | / | / | /
c1ccc(-c2csc(N3CCOCC3)n2)cc1 | i | 0 | i | i | i | 11 | / | / | / | /
N#Cc1c(-c2cccc(Br)c2)cc(-c2cccnc2)nc1N | i | -3 | 25* | i | i | -13 | 25%* | i | -0.99 | -9
SMILES | CHT inh | HDAC3 inh | TMEM16A inh | TMEM16A act | CHT allo act | PHOSPHO1 inh | TMEM16A reconf | TMEM16A Ca cntr | YFP-HEK293 quench | ClC-1 rat inh
COc1ccc(-c2sc3ccccc3c2C#CCCO)cc1 | i | -2 | i | i | i | 20 | / | / | / | /
CC1(C)CC(=O)C(CC(=O)NC(=O)NCc2ccccc2)=C(O)C1 | i | 6 | 100* | i | i | 12 | i | i | -1.1 | -4
CC(NC(=O)C[n+]1cccc(Br)c1)c1ccccc1 (centres undefined) | i | -9 | i | i | i | -27 | / | / | / | /
COc1ccccc1C(=O)NC(=O)Nc1nc(-c2ccccc2)cc(C(F)(F)F)n1 | i | / | 25* | i | i | 16 | i | i | -1.1 | -12
CO/N=C/C(C#N)c1ncc(C(F)(F)F)cc1Cl (centres undefined) | i | 14 | 25* | i | i | 3 | 16%* | i | -0.84 | -8
CCN(Cc1ccncc1)C(=S)Nc1ccc(Cl)cc1 | i | -4 | i | i | i | 16 | / | / | / | /
CCOC(=O)c1cnc(SCC(=O)Nc2cc(OC)cc(OC)c2)nc1N | i | -6 | i | i | i | 0 | / | / | / | /
CCOc1ccccc1NC(=O)NC(C)c1ccc2c(c1)OCO2 (centres undefined) | i | -1 | i | i | i | 41 | / | / | / | /
O=C(c1ccco1)N1CCN(C(=O)C2CCN(S(=O)(=O)c3cccc4nsnc34)CC2)CC1 | i | -5 | 100* | i | i | / | i | i | -1.1 | -12
CC(=O)N1CCN(S(=O)(=O)c2cccc(C(=O)Nc3nccs3)c2)CC1 | i | -4 | i | i | i | 16 | / | / | / | /

Screening results (PubChem)
